Experimental findings from PubChem BioAssay (NCI) are described below.

Values joined by “and” are separate entries in the source; they are usually repeats but may differ in a detail not shown here. Identical values can stand only once. This is part of a sample that, as a whole, favours compounds with a hit. Of some 83,000 tested, about 20% had one in any assay.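 Negative percent growth values reflect cell death: -40 means 40% of the cells present at the start died, and -100 means all died.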 Active and inactive are the calls of the source.

The assay relates to HCC-2998 colon. In words: NCI-60 one-dose screen, 48 h (100 = growth as untreated, 0 = no growth, -100 = all killed). To be noted: 10 µM unless noted. How it is done:
Growth inhibition of the HCC-2998 human tumor cell line is measured as a screen for anti-cancer activity. Cells are grown in 96 well plates and exposed to the test compound for 48 hours. Compounds are tested at a single concentration, which is 10^-5 M for most compounds. The reported endpoint is percent growth (GI% or GIPRCNT), where numbers from 0 - 100% represent growth inhibition, and numbers from -100% - 0 represent cell death. For example, a value of 40 represents 60% growth inhibition. A value of 0 means no net growth occurred over the course of the experiment. A value of -40 indicates 40% of cells at the beginning of the experiment died by the end of the experiment. A value of -100 means all cells are dead at the end of the experiment.
NCI-60 Human Tumor Cell Lines Screen was performed using the standard one-dose NCI protocol, which is described in more detail at https://dtp.cancer.gov/discovery_development/nci-60/default.htm.
Compounds with GIPRCNT values below 10 were considered active. Activity score was based on GIPRCNT using the following formula: […]
Score is 0 for GIPRCNT values of 100 or above, 50 for GIPRCNT values of 0, and 100 for GIPRCNT values of -100.
In the case of `CC(C)Oc1ccc2cc(-c3nn(CC4CCNCC4)c4ncnc(N)c34)ccc2c1`, the growth is 77.7% (inactive) and -13.5% (active). As for `CC(=O)Nc1cccc2c1CCCC2`, the figure is 99.8% (inactive) and 95.3% (inactive); as for `CC(=O)NC(Cc1ccccc1)C(=O)Oc1ccc2ccccc2c1` (stereo not given), 105% (inactive) and 97% (inactive). As for `CC1=C(/C=C/C(C)=C/C=C/C(C)=C/C(=O)Nc2ccc(O)cc2)C(C)(C)CCC1`, the figure is 51% (inactive); as for `CCCCCCCCCCCCOc1ccccc1C=O`, 90.2% (inactive). In the case of `OCc1ccccn1` it was 109% (inactive); in that of `Nc1ccccc1Nc1ccccc1`, 98.7% (inactive) and 96.4% (inactive). As to `O=CC(O)C(O)C(O)CO` (stereo not given), the growth was 101% (inactive).

With `CC(/C=N/N1C(=O)c2ccccc2C1=O)c1ccccc1` (stereo not given), the growth was 106% (inactive).

In the case of `COc1ccc2ccccc2c1/C=N/N1CCCCC1`, the growth was 109% (inactive). As for `COc1cc(NS(C)(=O)=O)ccc1Nc1c2ccccc2nc2c(C)cccc12`, the figure is -60.5% (active) and -6.07% (active); as for `O=[N+]([O-])c1ccccc1N(S(=O)(=O)c1ccccc1)S(=O)(=O)c1ccccc1`, 101% (inactive) and 106% (inactive). In the case of `Nc1ncnc2c1ncn2C1CC(O)C(CO)O1` (stereo not given) it was -17.3% (active) and 119% (inactive). As for `O=C(N/N=C/c1cccc2ccccc12)C1CC1`, the figure is 104% (inactive) and 101% (inactive). For the compound `CCOc1ccc2nc3cc(N)ccc3c(N)c2c1`, the growth is 45.3% (inactive) and 46.1% (inactive). In the case of `O=C(O)C1(C(=O)O)CCC1.[NH2-].[NH2-].[Pt+2]` it was 97.2% (inactive) and 118% (inactive). With `Nc1nc(SC/C=C/CCl)c2[nH]cnc2n1`, the growth is 101% (inactive) and 103% (inactive).

Turning to `N/C(=N\N=C\c1ccc2c(c1)OCO2)N/N=C\c1ccc2c(c1)OCO2`, the growth is 103% (inactive) and 86.1% (inactive). As for `COc1cc2c(c(OC)c1OC)-c1ccc(OC)c(=O)cc1[C@@H](NC(C)=O)CC2`, the figure is 3.25% (active) and 13.4% (inactive) and -59% (active). In the case of `CC(C)(O)Cn1cc(-c2ccc3nc(OC4CC4)ccc3c2)c2c(N)ncnc21` it was 99.7% (inactive) and 89.4% (inactive); in that of `Cc1cccc(/C=C\C(=O)c2ccc(Cl)cc2)c1`, 95% (inactive) and 98.2% (inactive).

With `Cc1ccc2nc3c(nc2c1)-c1cccc2cccc-3c12`, the growth is 103% (inactive). In the case of `CNC(=O)c1cccc(-c2ccc3c(N4CCOC[C@@H]4C)nc(N4CCOC[C@@H]4C)nc3n2)c1` it was 18.6% (inactive) and 4% (active); in that of `Cc1nnc(NC/C=C/c2ccccc2)s1`, 127% (inactive) and 102% (inactive); in that of `COc1ccccc1NC(=O)OCC#CCOC(=O)Nc1ccccc1OC`, 103% (inactive) and 104% (inactive). As for `Oc1ccccc1/C=N\NC(=S)N/N=C/c1ccccc1O`, the figure is 33.8% (inactive) and 49.7% (inactive); as for `CN(Cc1ccccc1)Cc1ccccc1`, 99.4% (inactive); as for `c1ccc(NCc2ccc3c(c2)OCO3)cc1`, 102% (inactive) and 112% (inactive). As for `O=C(N/N=C/c1ccc2c(c1)OCO2)c1ccncc1`, the figure is 103% (inactive) and 113% (inactive); as for `O=[N+]([O-])c1ccc(/C=N\NC(=S)Nc2ccc(F)cc2)cc1`, 106% (inactive) and 87.6% (inactive); as for `CN(C)CCC(=O)c1ccc(Cl)cc1`, 97.3% (inactive). Consider `O=C1c2ccccc2C(=O)c2c(NCCNCCO)ccc(NCCNCCO)c21`, for which the growth is 36.6% (inactive) and 41.1% (inactive). In the case of `CCN(CC)CCCC(C)Nc1cnc(C(=O)Nc2cc(F)cc3cccnc23)cn1` (stereo not given) it was 66.7% (inactive) and 14.1% (inactive); in that of `CC1(C)[C@@H](OC(=O)CCC(=O)O)CC[C@]2(C)[C@H]3C(=O)C=C4[C@@H]5C[C@@](C)(C(=O)O)CC[C@]5(C)CC[C@@]4(C)[C@]3(C)CC[C@@H]12`, 103% (inactive) and -71.7% (active); in that of `O[C@H](c1cc(C(F)(F)F)nc2c(C(F)(F)F)cccc12)[C@@H]1CCCCN1`, 74.5% (inactive) and 54.9% (inactive). In the case of `O=C1c2ccccc2C(=O)N1/N=C/c1ccc2c(c1)OCO2` it was 116% (inactive); in that of `CCNC(=O)Nc1ccc(-c2nc3c(c(N4CCOC[C@@H]4C)n2)CCN(C2COC2)C3)cc1`, 50% (inactive); in that of `COC(=O)/C=C/c1cc(O)c2c(c1)C(C(=O)OC)C(c1ccc(O)c(O)c1)O2` (stereo not given), 27.8% (inactive) and 29.9% (inactive). As to `CNC(=O)c1cccnc1`, the growth was 110% (inactive).

As to `CCN(CC)CCNc1ccc(C)c2sc3ccccc3c(=O)c12` (tested in a mixture with another compound), the growth was 24.6% (inactive) and 20.5% (inactive).
